{
  "source": "PubChem BioAssay AID1861",
  "about": "(The Scripps Research Institute Molecular Screening Center, 2009)",
  "note": "Values joined by “and” are separate entries in the source; they are usually repeats but may differ in a detail not shown here. Equal values may be shown once. Among all 290,000 compounds or so, about 3,100 (1.1%) were called active. Rule as the data show it: active = inhibition above about 16% (passing the limit was not always enough); inactive = the rest. Shown is part of a subset that was picked to be rich in actives. More than one record can exist for a structure, and the calls need not agree. Where a SMILES comes first, the peptide text is derived from it. [ ]: non-standard residue; d: D form. The star is where a group is joined. ξ: configuration not given here. Cbz = O=C(OCc1ccccc1)*; ξL = CC(C)CC(N)C(=O)O; ξP = O=C(O)C1CCCN1",
  "data": [
    {"target": "Neuropeptides B/W receptor type 1 (Homo sapiens) (UniProt P48145)", "sequence (P48145 whole entry, looked up)": "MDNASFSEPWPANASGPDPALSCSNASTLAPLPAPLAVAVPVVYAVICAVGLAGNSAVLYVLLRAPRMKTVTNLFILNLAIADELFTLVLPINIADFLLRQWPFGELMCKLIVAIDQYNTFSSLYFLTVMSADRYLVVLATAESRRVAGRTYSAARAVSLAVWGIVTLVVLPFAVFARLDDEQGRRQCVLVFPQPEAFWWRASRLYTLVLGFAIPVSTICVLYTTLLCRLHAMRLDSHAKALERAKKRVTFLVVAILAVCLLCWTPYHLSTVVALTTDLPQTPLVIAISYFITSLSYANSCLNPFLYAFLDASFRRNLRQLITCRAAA", "assay": "blockers of human neuropeptide B/W receptor 1 – cell-based, fluorescence, single concentration, primary screen (AID 1861);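 also: cells stimulated with the agonist NPW; 0% = agonist with vehicle and 100% = vehicle without agonist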", "conditions": "GPR7-expressing cells, fluorescence antagonist assay; at 4.4 µM; stronger effect = higher value", "values": [
      {"smiles": "CSc1ccccc1NC(=O)CN(C)CC(=O)Nc1cccc(Br)c1", "inhibition": "3.51% (inactive)"},
      {"smiles": "Cc1ccc(C(=O)C[n+]2cc(-c3ccccc3)n3c2CCCCC3)cc1", "inhibition": "16.2% (inactive) and 28.1% (active)"},
      {"smiles": "O=C(O)c1ccc(OCC2CCCO2)cc1", "note": "(stereo unspecified)", "inhibition": "-9.77% (inactive)"},
      {"smiles": "COc1ccc2c(CC(=O)N3CCc4cc(OC)c(OC)cc4C3)coc2c1", "inhibition": "20.9% (active)"},
      {"smiles": "CN(C(=O)c1cccc(OC2CCN(S(=O)(=O)N(C)C)CC2)c1)C1CCOC1", "note": "(stereo unspecified)", "inhibition": "-0.89% (inactive)"},
      {"smiles": "CN(C)c1ccc(Nc2c3c4c(cccc4n(C)c2=O)C(=O)c2ccccc2-3)cc1", "inhibition": "-1.09% (inactive)"},
      {"smiles": "COc1ccccc1N1CC(C(=O)Nc2nnc(SCC(=O)NC(C)C)s2)CC1=O", "note": "(stereo unspecified)", "inhibition": "-8.06% (inactive)"},
      {"smiles": "COCCOC1CCN(C(=O)c2ccc(OC)c(OC3CCN(C(C)C)CC3)c2)CC1", "inhibition": "-13.7% (inactive)"},
      {"smiles": "COc1ccc(C(=O)N2CCCC(C(=O)c3ccccc3OC)C2)cc1OC", "note": "(stereo unspecified)", "inhibition": "-2.49% (inactive)"},
      {"smiles": "O=C(CN1C(=O)NC2(CCCC2)C1=O)Nc1ccc(F)c(F)c1F", "inhibition": "11.1% (inactive)"},
      {"smiles": "Cc1c(CN2CCC(n3nccc3NC(=O)CCc3ccccc3)CC2)cnn1C", "inhibition": "0.34% (inactive)"},
      {"smiles": "COc1ccc(C(=O)NC2CC2)cc1OC1CCN(Cc2cnn(C)c2)CC1", "inhibition": "0.96% (inactive)"},
      {"smiles": "CCOc1ncccc1C(=O)NCCc1ccc(OC)cc1", "inhibition": "24.6% (active)"},
      {"smiles": "CC(C)CC(NC(=O)C1CCCN1C(=O)[C@@H](C)NC(=O)OCc1ccccc1)C(=O)NCC(N)=O", "note": "(stereo partly specified) (Cbz-[dA][ξP][ξL]G-NH2)", "inhibition": "2.31% (inactive)"},
      {"smiles": "COC(=O)CN1C(=O)C(C)(C)Oc2ccc(C(=O)Nc3cccc(OC)c3)cc21", "inhibition": "-8.64% (inactive)"},
      {"smiles": "CCC1=Nc2cc(C(=O)NCCN3CCCC3)ccc2Sc2ccc(C)cc21", "inhibition": "-5.13% (inactive)"},
      {"smiles": "CC(C)c1nnc(NC(=O)COC(=O)/C=C/c2ccc([N+](=O)[O-])cc2)s1", "inhibition": "-6.73% (inactive)"},
      {"smiles": "COc1ccc(C(CNCC(=O)Nc2ccccc2F)N(C)C)cc1", "note": "(stereo unspecified)", "inhibition": "0.06% (inactive)"},
      {"smiles": "CS(=O)(=O)N1CCc2nc(-c3ccccc3)sc2C1", "inhibition": "-4.29% (inactive)"},
      {"smiles": "COc1ccccc1CC(=O)NCCc1c[nH]c2ccccc12", "inhibition": "-0.98% (inactive)"},
      {"smiles": "O=C(Nc1ccccc1)c1nnsc1S(=O)(=O)c1ccc(Cl)cc1", "inhibition": "42.6% (active)"},
      {"smiles": "CCOc1ccc(NC(=O)C2CCN(C(=O)N3CCOc4ccccc43)CC2)cc1", "inhibition": "5.19% (inactive)"},
      {"smiles": "CN1C/C(=C/c2cccs2)C(=O)/C(=C\\c2cccs2)C1", "inhibition": "-7.39% (inactive)"},
      {"smiles": "O=C1CCN(Cc2ccc([N+](=O)[O-])cc2)CCN1[C@H](CO)Cc1ccccc1", "inhibition": "0.55% (inactive)"},
      {"smiles": "CC1CN(C(=O)c2cc(COc3c(F)cccc3F)on2)CCN1C", "note": "(stereo unspecified)", "inhibition": "5.39% (inactive)"},
      {"smiles": "COc1ccccc1CN1CCN(C(c2ccccc2)c2ccccc2)CC1", "inhibition": "-16.5% (inactive)"}
    ]}
  ]
}
